The values below come from PubChem BioAssay (NCATS).

“And” between values parts separate entries of the source, which are not always exact repeats. Equal values may be shown once. The source made the active and inactive calls.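 How the source made its calls: active means compounds whose dose series gives a full or clear partial fitted curve of increased nuclear translocation; inconclusive means weak partial curve or effect only at the top dose; inactive means no dose-dependent translocation response.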 Some results are limits rather than exact numbers.
Potency means the concentration at half of the fitted maximal effect.

Chain of Glucocorticoid receptor (Homo sapiens) (P04150 whole entry, looked up): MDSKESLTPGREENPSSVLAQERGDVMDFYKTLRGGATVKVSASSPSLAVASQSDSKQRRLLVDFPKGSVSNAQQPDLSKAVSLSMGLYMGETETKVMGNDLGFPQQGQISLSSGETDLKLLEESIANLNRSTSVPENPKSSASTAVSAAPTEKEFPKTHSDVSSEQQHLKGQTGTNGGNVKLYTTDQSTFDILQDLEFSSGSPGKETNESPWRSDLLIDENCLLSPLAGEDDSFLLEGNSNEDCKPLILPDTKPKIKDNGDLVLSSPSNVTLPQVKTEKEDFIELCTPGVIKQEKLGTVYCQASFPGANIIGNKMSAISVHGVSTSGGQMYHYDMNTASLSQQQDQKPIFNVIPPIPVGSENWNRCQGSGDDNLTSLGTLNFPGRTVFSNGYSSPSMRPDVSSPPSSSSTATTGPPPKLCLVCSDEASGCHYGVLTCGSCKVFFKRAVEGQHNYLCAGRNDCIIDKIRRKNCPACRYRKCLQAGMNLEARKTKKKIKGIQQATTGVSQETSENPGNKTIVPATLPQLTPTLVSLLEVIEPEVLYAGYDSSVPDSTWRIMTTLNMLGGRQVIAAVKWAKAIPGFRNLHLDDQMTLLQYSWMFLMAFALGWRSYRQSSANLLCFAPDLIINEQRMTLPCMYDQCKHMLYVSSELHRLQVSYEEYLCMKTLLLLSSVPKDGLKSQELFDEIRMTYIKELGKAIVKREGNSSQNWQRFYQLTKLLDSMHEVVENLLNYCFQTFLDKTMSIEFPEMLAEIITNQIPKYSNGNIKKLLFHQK

This assay addresses Glucocorticoid receptor (Homo sapiens) (UniProt P04150). Kind of assay: GR-GFP Redistribution (AID 450). The settings on record: U2OS GR-GFP nuclear translocation, laser cytometry, 2 h. From the text: NIH Molecular Libraries Screening Centers Network [MLSCN]
NIH Chemical Genomics Center [NCGC]
The glucocorticoid receptor (GR) Redistribution assay (BioImage) enables the visualization of GR cytoplasmic to nuclear translocation by the use of a GR-GFP fusion. GR is normally cytosolic, however ligands such as dexamethasone, cause nuclear translocation where the protein binds to response elements and interacts with various co-factors to modulate transcription. Because both functional agonists and antagonists can induce nuclear translocation, this assay can detect ligands regardless of their effects on gene expression. GR-GFP expressing U20S cells were used here. Dexamethasone was the positive control for translocation and data normalization. Detection of nuclear translocation was performed in 1536-well plates using the Acumen laser scanning plate cytometer (TTP LabTech). Validation of this assay and a detailed protocol have been described.
NCGC Assay Protocol Summary:
GR-GFP U2OS cells were maintained in DMEM with Glutamax and high glucose, 1% v/v penicillin-streptomycin, and 0.5 mg/mL Geneticin. For cell culture, 10% […] fetal bovine serum (FBS) was used (Invitrogen #26140-079). For cell plating 10% dextran, charcoal-stripped FBS (Hyclone SH30068.03) was used. U2OS cells were trypsin treated, suspended in medium, and passed through a 40 um basket filter. The cells were seeded at 600 cells/5 uL/well into clear-bottom black sided 1536-well plates and incubated for approximately 20 hrs, 37degC, 5%, CO2 in a tissue culture incubator. Twenty-three nL of compound was delivered by pin tool and the plates were incubated as above for 2 hrs. The compounds were tested as a 7-point titration ranging from 46 uM to 0.6 nM. The cells were fixed using the Kalypsys Washer/Dispenser station. The fixing protocol involved aspiration of the cell media, addition of 6 uL/well of PBS, aspiration of PBS, addition of 5uL/well of 100% methanol, aspiration of methanol, and addition of 3 uL/well PBS with 1.5 uM propidium iodide (PI). The plates were read by the Acumen Explorer using a 1 x 8 um scan of the whole well area. PI fluorescence triggered the collection of PI and GFP signals. A nuclei population was defined by a 10 to 100 um width and depth filter that eliminated small and large fluorescent particles. Two subpopulations of nuclei were then defined by peak intensity of GFP fluorescence to obtain translocated and untranslocated objects. The number of translocated objects was used for data normalization.
Keywords: NIH Roadmap, MLSCN, MLI, MLSMR, sOGT, qHTS, NCGC
In the case of `C[C@H](O)C(=O)Nc1c(I)c(C(=O)NC(CO)CO)c(I)c(C(=O)NC(CO)CO)c1I`, the Potency is > 20.6 µM (inactive).

For `CCOC(=O)n1ccn(C)c1=S`, the Potency was > 20.6 µM (inactive).

With `CCN(CCCCOC(=O)c1ccc(OC)c(OC)c1)C(C)Cc1ccc(OC)cc1` (stereo not given), the Potency is > 20.6 µM (inactive).

For `CC(C)COC(=O)OCN1C(=O)CN(CCN2CC(=O)N(COC(=O)OCC(C)C)C(=O)C2)CC1=O`, the Potency was > 46 µM (inactive).

On to `COc1cccc2c1C(=O)c1c(O)c3c(c(O)c1C2=O)C[C@@](O)(C(C)=O)C[C@@H]3O[C@H]1C[C@H](N)[C@H](O)[C@H](C)O1`, for which the Potency is > 46 µM (inactive) and > 20.6 µM (inactive).

For the compound `C=C(CC)C(=O)c1ccc(OCC(=O)O)c(Cl)c1Cl`, the Potency was > 20.6 µM (inactive).

Turning to `CCn1cc(C(=O)O)c(=O)c2cnc(N3CCCC3)nc21`, the Potency is > 20.6 µM (inactive).

For the compound `CC(=O)N(O)CCCCCNC(=O)CCC(=O)N(O)CCCCCNC(=O)CCC(=O)N(O)CCCCCN`, the Potency is > 20.6 µM (inactive).

For `CC(=O)OCC(=O)[C@@]12OC(C)(C)O[C@@H]1C[C@H]1[C@@H]3C[C@H](F)C4=CC(=O)C=C[C@]4(C)[C@@]3(F)[C@@H](O)C[C@@]12C`, the Potency is 0.00057 µM (active).

As for `CCCCOc1cc(C(=O)NCCN(CC)CC)c2ccccc2n1`, the Potency was > 20.6 µM (inactive).

Turning to `C[C@@H]1C[C@H]2[C@@H]3CCC4=CC(=O)C=C[C@]4(C)[C@@]3(F)[C@@H](O)C[C@]2(C)[C@H]1C(=O)CO`, the Potency was > 20.6 µM (inactive).

Consider `C[C@H]1[C@H](NC(=O)/C(=N/OC(C)(C)C(=O)O)c2csc(N)n2)C(=O)N1S(=O)(=O)O` (stereo in doubt), for which the Potency is > 20.6 µM (inactive).

In the case of `NCCc1ccn[nH]1`, the Potency was > 20.6 µM (inactive).

Consider `Cc1c(N(C)CS(=O)(=O)O)c(=O)n(-c2ccccc2)n1C`, for which the Potency is > 20.6 µM (inactive).

For `CC1(C)O[C@@H]2C[C@H]3[C@@H]4C[C@H](F)C5=CC(=O)CC[C@]5(C)[C@H]4[C@@H](O)C[C@]3(C)[C@]2(C(=O)CO)O1`, the Potency was 0.00217 µM (active).

As for `CC(C)N=C(N)/N=C(\N)Nc1ccc(Cl)cc1`, the Potency is > 20.6 µM (inactive).

For `CN1CCN(CCCN2c3ccccc3Sc3ccc(S(=O)(=O)N(C)C)cc32)CC1`, the Potency was > 20.6 µM (inactive).

Consider `CCOc1ccc(Cc2nccc3cc(OCC)c(OCC)cc23)cc1OCC`, for which the Potency was > 20.6 µM (inactive).

Take `CCCCOc1ccc(C(=O)CCN2CCCCC2)cc1`: the Potency was > 20.6 µM (inactive).

Take `CCCCC(=O)O[C@]1(C(=O)CO)CC[C@H]2[C@@H]3CCC4=CC(=O)CC[C@]4(C)[C@H]3[C@@H](O)C[C@@]21C`: the Potency was 0.000459 µM (active).

Turning to `NC(=NCCCCCCN=C(N)/N=C(\N)Nc1ccc(Cl)cc1)/N=C(\N)Nc1ccc(Cl)cc1`, the Potency is > 20.6 µM (inactive).

In the case of `CN1CCN(C(c2ccccc2)c2ccccc2)CC1`, the Potency was > 20.6 µM (inactive).

For `COc1c2occc2c(OC)c2c(=O)cc(C)oc12`, the Potency was > 20.6 µM (inactive).

As for `COc1cc(-c2ccc(=O)[nH]n2)ccc1OC(F)F`, the Potency was > 46 µM (inactive) and > 20.6 µM (inactive).

Regarding `Cc1ccnc(NS(=O)(=O)c2ccc(N)cc2)n1`, the Potency is > 20.6 µM (inactive).

On to `CNCCC=C1c2ccccc2CCc2ccccc21`, for which the Potency was > 46 µM (inactive) and > 20.6 µM (inactive).

As for `O=C(OCCOCCO)c1ccccc1Nc1cccc(C(F)(F)F)c1`, the Potency is > 20.6 µM (inactive).

On to `CCCCCCC[N+](CC)(CC)CCCCc1ccc(Cl)cc1`, for which the Potency was > 20.6 µM (inactive).

As to `CCCCCCCCCCCCCCCC[N+](C)(C)CCN(Cc1ccc(OC)cc1)c1ncccn1`, the Potency was > 20.6 µM (inactive).

With `COc1ccc(CCN2CCC(Nc3nc4ccccc4n3Cc3ccc(F)cc3)CC2)cc1`, the Potency is > 20.6 µM (inactive).

As for `CC(=O)OCC(=O)[C@@]1(OC(C)=O)[C@@H](C)C[C@H]2[C@@H]3C[C@H](F)C4=CC(=O)C=C[C@]4(C)[C@@]3(F)[C@@H](O)C[C@@]21C`, the Potency was 0.000878 µM (active).

In the case of `CC(C)(Oc1ccc(Cl)cc1)C(=O)O`, the Potency was > 20.6 µM (inactive) and > 46 µM (inactive).

Turning to `NCCCC[C@H](N[C@@H](CCc1ccccc1)C(=O)O)C(=O)N1CCC[C@H]1C(=O)O`, the Potency was > 20.6 µM (inactive).

As for `C/C=C(/C(=C/C)c1ccc(O)cc1)c1ccc(O)cc1`, the Potency is > 20.6 µM (inactive).

In the case of `c1ccc(-c2ccc(C(c3ccccc3)n3ccnc3)cc2)cc1` (stereo not given), the Potency was > 20.6 µM (inactive).

`CC(=O)O[C@H]1C[C@@H]2CC[C@@H]3[C@H](CC[C@@]4(C)[C@H]3C[C@H]([N+]3(C)CCCCC3)[C@@H]4OC(C)=O)[C@@]2(C)C[C@@H]1[N+]1(C)CCCCC1`: the Potency was > 20.6 µM (inactive).

As for `Oc1ccc(Cl)cc1Sc1cc(Cl)ccc1O`, the Potency is > 46 µM (inactive).

`C[N+]1(CCCCC[N+]2(C)CCCC2)CCCC1`: the Potency is > 46 µM (inactive) and > 20.6 µM (inactive).

Turning to `Nc1cc(Cl)c(NC2=NCCN2)c(Cl)c1`, the Potency was > 46 µM (inactive).

Regarding `Oc1c(Cl)cc(Cl)cc1Sc1cc(Cl)cc(Cl)c1O`, the Potency is > 20.6 µM (inactive).
